KB-V1 MDR tox: KB-V1 MDR subline cytotoxicity; Potency, µM (titrated, usually from 46.1 µM), actives largely listed as cytotoxic; 3.4% of 400,000 active; KB-V1 MDR cells viability, CellTiter-Glo, 72 h; also: nearly all actives have a fitted effect of over 60% in size
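qHTS viability screen in drug-selected KB-V1 MDR cells: 72 h compound treatment at 37 degrees C, ATP luminescence end point.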
HT1080-NT tox: kills 2HG-producing HT-1080-NT fibrosarcoma cells; HT-1080-NT fibrosarcoma viability, CellTiter-Glo ATP luminescence, 48 h; Potency, µM (series often up to 46.1 µM), for the others: at the top dose activity, negative = less viability, most hits filed as cytotoxic; 1.6% of 360,000 active; AID 686970;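 also: NT is the 2HG producing partner of a matched IDH1 knockdown line; 0% = DMSO-treated cells and -100% = media-only wells without cells; nearly all actives have a fitted effect of over 55% in size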
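Luminescent CellTiter-Glo readout after 48 hours of compound exposure at 37 degrees C defined viability of HT-1080-NT cells. Activity was normalized to DMSO wells and cell-free media wells; concentration-response curves were fitted and assigned curve classes.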
HT1080 IDH1KD tx: kills HT-1080 cells with IDH1 knockdown | HT-1080 IDH1 knockdown viability, ATP luminescence, 48 h | AID 686971 | 2% of 360,000 active | Potency, µM (series often up to 46.1 µM), without a hit: top-dose activity, negative = toxicity, usual class: cytotoxic;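 also: 0% = DMSO wells and -100% = cell-free medium wells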
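Knockdown cells (IDH1KD HT-1080) received compounds 2 h after plating at 750 cells/well and were kept 48 h at 37 °C in 5% FBS RPMI. A CellTiter-Glo luminescence read gave % activity for curve fitting.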
KB-3-1 tox: kills parental KB-3-1 adenocarcinoma cells; Potency, µM (titrated, usually from 46.1 µM), hits mostly cytotoxic; 1.4% of 400,000 active; AID 1347075; KB-3-1 viability, CellTiter-Glo ATP luminescence, 72 h; also: nearly all actives have a fitted effect of over 60% in size
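KB-3-1 cells, DMEM (no phenol red) + 10% FBS; compound by pin transfer, 72 h, 37 °C. Readout: CellTiter-Glo luminescence after 10 min. Data normalized, curve-fitted.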
TDP1 cell CPT: DT40-hTDP1 cell growth loss with CPT; chicken DT40 Tdp1-/-;hTDP1 cells + 20 nM CPT, ATP luminescence, 48 h; Potency, µM (series often up to 46.2 µM), without a hit: at the top dose activity change, negative = growth inhibition, most hits filed as inhibitors; 12% of 420,000 active; AID 686979; also: nearly all actives have a fitted effect of over 55% in size
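Cell growth measured by CellTiter-Glo luminescence after a minimum 48 h, 37 C compound exposure with 20 nM CPT in Tdp1-knockout DT40 cells stably expressing hTDP1, seeded 400/well; qHTS titration format.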
TDP1 cell noCPT: qHTS for Inhibitors of human tyrosyl-DNA phosphodiesterase 1 (TDP1): qHTS in cells in absence of CPT; DT40 Tdp1-/- hTDP1 cells, no CPT, ATP luminescence, 48 h; Potency, µM (doses to about 46.2 µM), for the others: at the top dose activity change, negative = growth inhibition, actives largely listed as inhibitors; 15% of 420,000 active; also: nearly all actives have a fitted effect of over 55% in size
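Stably hTDP1-transfected Tdp1-null chicken DT40 cells were treated with library compounds minus camptothecin and grown for at least 48 hr at 37 °C, after which cellular ATP was quantified by luminescence.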
The depositor's hits bear a star; i = inactive; u = inconclusive; x = no result shown. A selection: hits, their analogues and other compounds. The true share with any hit is near 19%. Calls follow the shape of the dose curve; as a rule, active = well fitted curve in the direction sought with a large enough effect; inconclusive = small, poorly fitted or top-dose-only effect, or another doubt; inactive = no such curve, though single readings can be large; an effect the other way counts as inactive or inconclusive. Unless noted, % is scaled to controls: 0 for no effect and ±100 for the full control effect; potency is read from the fitted curve at half-maximal effect.

SMILES | KB-V1 MDR tox | HT1080-NT tox | HT1080 IDH1KD tx | KB-3-1 tox | TDP1 cell CPT | TDP1 cell noCPT
COc1cc(NC(=O)c2nc3cc(C)c(C)cc3n(C)c2=O)cc(OC)c1OC | i | x | x | i | 12% | 6%
Cc1cc(C)c2nc(-c3ccccn3)cc(C(=O)n3cccn3)c2c1 | i | 18% | 13% | i | u | 18µM*
COc1cccc(C(=O)Nc2c3c(nc4c2CCC4)CCCC3)c1 | 15µM* | 0% | 8% | i | -13% | -25%
CCN1C(=O)C(Cc2nc3ccccc3c(=O)n2-c2ccc(OC)cc2)c2ccccc21 (stereo not drawn) | i | x | x | i | u | u
CCCN(c1ccc(OCC)cc1)S(=O)(=O)c1ccc2c(c1)NC(=O)CO2 | 1.6µM* | -4% | -15% | u | -12% | 12%
C=CCc1cccc(/C=N/NC(=O)c2ccc3nc[nH]c3c2)c1O | i | u | u | u | 9.2µM* | 5.8µM*
Cc1cccc(C(=O)N2CCC(C)(C(=O)NS(=O)(=O)C3CC3)C2)c1C (stereo not drawn) | i | u | 27% | i | -6% | 8%
Cc1ccc2nc(-c3ccc(NC(=O)c4ccccc4S(C)(=O)=O)cc3)sc2c1 | i | x | x | i | u | 8.2µM*
O=S(=O)(Nc1nc2ccccc2nc1Nc1ccc(N2CCOCC2)cc1)c1cc(Cl)ccc1Cl | i | 19% | 23% | u | u | 13µM*
O=C(Nc1c2c(nn1-c1ccc(Cl)cc1)CS(=O)(=O)C2)c1ccc2c(c1)OCO2 | i | 8% | -9% | i | -8% | -3%
CC(C)(CO)NCc1c(OCc2ccc(Cl)cc2)ccc2ccccc12 | i | u | u | 23µM* | u | u
Cc1cc(N/N=C/c2ccc(O)cc2)c2cccc(C)c2n1 | i | u | u | i | u | u
COc1ccccc1CNc1ccnc(-c2ccc(C(=O)N(C)C)cc2)n1 | x | x | x | x | -5% | -16%
Cc1cccc(OCC(=O)NC2CCCc3ccccc32)c1C (stereo not drawn) | u | u | -26% | i | u | 16µM*
COc1cc(/C=N/n2c(-c3ccc4c(c3)NC(=O)CO4)csc2=Nc2cccc(C)c2)ccc1O | i | -9% | -15% | i | 13µM* | u
COc1ccc(CNc2ccncc2)c(OC)c1OC | i | -17% | -9% | i | u | -22%
CCOC(=O)C(=O)c1c(-c2ccccc2)nc2ccccn12 | i | -6% | -4% | i | u | u
O=C(/C=C/c1ccco1)N(c1ccccn1)c1ccccn1 | i | 2% | 8% | i | 17% | 1%
CC1Sc2ccc(S(=O)(=O)N3CCC(C(=O)NCc4ccc(Cl)cc4)CC3)cc2NC1=O (stereo not drawn) | i | u | u | u | 16µM* | 15µM*
COc1ccc(-c2cc(C(=O)N(C)CCc3ccc(OC)c(OC)c3)c3ccccc3n2)cc1 | u | -9% | -6% | i | 15µM* | 23µM*
Cn1c(-c2cc(Cl)ccc2O)nc2c1c(=O)[nH]c(=O)n2Cc1ccccc1 | i | -8% | u | i | 18µM* | 13µM*
Cc1ccc(C(=O)N/C(=C\c2ccc(Cl)cc2)C(=O)NCC2CCCO2)cc1 (stereo not drawn) | i | -2% | 15% | i | 1% | 13%
CCC(=O)Oc1ccc2c(=O)c(-c3ccc4ccccc4n3)c(CC)oc2c1C | 13µM* | 21% | u | i | u | u
COc1ccccc1C(=O)NNC(=O)c1nn(Cc2ccccc2)c(=O)c2ccccc12 | u | -22% | u | i | 21µM* | u
COc1ccc2c(C)c(CC(=O)NCc3ccccc3Cl)c(=O)oc2c1OC | i | x | x | i | -14% | -5%
SMILES | KB-V1 MDR tox | HT1080-NT tox | HT1080 IDH1KD tx | KB-3-1 tox | TDP1 cell CPT | TDP1 cell noCPT
CC(C)c1ccc(CC(=O)N2CCC2(C)C(=O)Nc2cccc(C#N)c2)cc1 (stereo not drawn) | i | -11% | -29% | i | u | 16µM*
CC(C)c1nn2c(=O)cc(COC(=O)c3ccccc3NC(=O)COc3ccccc3)nc2s1 | x | x | x | x | 5% | u
CCOC(=O)Nc1cc(=O)c2ccccc2o1 | u | 8.9µM* | u | u | 8.2µM* | 13µM*
CCOC(=O)c1ccc(N2C(=O)c3n[nH]c(C)c3C2c2ccccc2)cc1 (stereo not drawn) | 13µM* | -12% | -2% | i | -16% | -24%
COC(=O)Cn1c(=O)n(CCc2ccccc2)c(=O)c2c3c(sc21)CCCC3 | 21µM* | -2% | u | i | -27% | -24%
O=C(CC1C(=O)NCCN1Cc1ccc(-c2ccccc2)cc1)NCc1ccccc1 (stereo not drawn) | i | -16% | -22% | i | u | u
O=C1Nc2ccc(C(=O)O)c(O)c2C1=O | i | 21% | 22% | u | -14% | -12%
COC(=O)c1ccc(C(=O)NC2CCCc3c2cnn3-c2ccccc2F)nc1 (stereo not drawn) | 4.1µM* | u | u | u | 5.2µM* | 2.9µM*
COc1cccc(S(=O)(=O)N(C)C[C@@H]2OCc3cnnn3CCCC(=O)N([C@@H](C)CO)C[C@@H]2C)c1 | u | -3% | -3% | i | -12% | 0%
Nc1ccc(S(=O)(=O)Nc2nc(-c3ccccc3)cc(-c3ccccc3O)n2)cc1 | i | -19% | u | i | -24% | -16%
Cc1cc(C)c2nc(C)cc(N/N=C/c3ccc(O)cc3)c2c1 | u | 5.2µM* | 5.8µM* | u | 3.3µM* | 3.3µM*
CCOC(=O)N1CCC2(CC1)NC(=O)c1ccccc1N2 | i | 2% | 0% | i | -17% | u
CCCCC(=O)Nc1cccc(NC(=O)c2ccccc2Br)c1 | 5.2µM* | 2% | -1% | i | u | -15%
COc1ccc(OC)c2c(/C=C/c3c[nH]c4ccccc34)ccnc12 | u | x | x | 4.1µM* | -111% | u
NC(N)=N/N=C/c1cccc([N+](=O)[O-])c1O | i | 12% | 12% | i | 11% | -5%
Cc1ccccc1CS(=O)(=O)c1cnc2ccccc2n1 | u | 23µM* | u | i | u | 29µM*

From PubChem
